From PubChem BioAssay (NCATS)
Results filed as inconclusive are left out. Active and inactive are the calls of the source. Calls follow the shape of the dose curve; as a rule, active = well fitted inhibition curve with a large enough effect; inconclusive = small, poorly fitted or top-dose-only effect; inactive = flat fitted curve, though single readings scatter.

Tests used:
Test in all cases: qHTS profiling for inhibitors of Plasmodium falciparum proliferation (AID 504749); also: nearly all actives have a fitted effect of over 60% in size
Settings in all cases: P. falciparum in erythrocytes, SYBR Green DNA, 72 h; series mostly up to 12.8 µM
CP265 = test system: CP265
Summary of the method: (§1)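 P. falciparum-infected erythrocytes (0.3% parasitemia, 2.5% hematocrit final) were exposed to compounds for 72 h at 37 C in 5% CO2, then lysed with SYBR Green buffer overnight at room temperature; parasite DNA fluorescence was normalized to artemisinin and DMSO controls.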

CP266 = test system: CP266
Summary of the method: as §1

CP268 = test system: CP268
Summary of the method: as §1

CP269 = test system: CP269
Summary of the method: as §1

CP286 = test system: CP286
Summary of the method: as §1

CP291 = test system: CP291
Summary of the method: as §1

CP297 = test system: CP297
Summary of the method: as §1

CP305 = test system: CP305
Summary of the method: as §1

CP315 = test system: CP315
Summary of the method: as §1

CP325 = test system: CP325
Summary of the method: as §1

CP329 = test system: CP329
Summary of the method: as §1

CP335 = test system: CP335
Summary of the method: as §1

DFO2036 = test system: DFO2036
Summary of the method: as §1

DIV14 = test system: DIV14
Summary of the method: as §1

DIV17 = test system: DIV17
Summary of the method: as §1

DIV30 = test system: DIV30
Summary of the method: as §1

Dd2 = test system: Dd2
Summary of the method: as §1

ECU = test system: ECU
Summary of the method: as §1

FAB9 = test system: FAB9
Summary of the method: as §1

GB4 = test system: GB4
Summary of the method: as §1

HB3 = test system: HB3
Summary of the method: as §1

ICS = test system: ICS
Summary of the method: as §1

JCK = test system: JCK
Summary of the method: as §1

N140 = test system: N140
Summary of the method: as §1

P93_24 = test system: P93_24
Summary of the method: as §1

P94_40 = test system: P94_40
Summary of the method: as §1

PAD = test system: PAD
Summary of the method: as §1

PC15 = test system: PC15
Summary of the method: as §1

PC26 = test system: PC26
Summary of the method: as §1

PC49 = test system: PC49
Summary of the method: as §1

SC27B = test system: SC27B
Summary of the method: as §1

TAB109 = test system: TAB109
Summary of the method: as §1

TAB113 = test system: TAB113
Summary of the method: as §1

TAB165 = test system: TAB165
Summary of the method: as §1

W2 = test system: W2
Summary of the method: as §1

Measured: Potency

CC1(C)SC2C(N3C(=O)C(c4ccccc4)NC3(C)C)C(=O)N2C1C(=O)O (stereo not given)
inactive: CP265 | CP266 | CP268 | CP269 | CP286 | CP291 | CP297 | CP305 | CP315 | CP325 | CP329 | CP335 | DFO2036 | DIV14 | DIV17 | DIV30 | Dd2 | ECU | FAB9 | GB4 | HB3 | ICS | JCK | N140 | P93_24 | P94_40 | PAD | PC15 | PC26 | PC49 | SC27B | TAB109 | TAB113 | TAB165 | W2
